# MCL1 BIM primary – MCL1-BIM-BH3 interaction inhibition (human); AID 2057; Q07820; 0.68% of 320,000 active; GST-MCL1 / FITC-Bim-BH3 fluorescence polarization; inhibition, % at 10.9 µM;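 active = inhibition above the mean inhibition of all tested compounds plus 3 SD, set per campaign, cut at about 40% in these data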;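 note: 0% = DMSO wells and 100% = unlabeled Bim-BH3 peptide control; higher means more loss of mP so more displacement of Bim peptide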
# Target sequence (Q07820 whole entry, looked up): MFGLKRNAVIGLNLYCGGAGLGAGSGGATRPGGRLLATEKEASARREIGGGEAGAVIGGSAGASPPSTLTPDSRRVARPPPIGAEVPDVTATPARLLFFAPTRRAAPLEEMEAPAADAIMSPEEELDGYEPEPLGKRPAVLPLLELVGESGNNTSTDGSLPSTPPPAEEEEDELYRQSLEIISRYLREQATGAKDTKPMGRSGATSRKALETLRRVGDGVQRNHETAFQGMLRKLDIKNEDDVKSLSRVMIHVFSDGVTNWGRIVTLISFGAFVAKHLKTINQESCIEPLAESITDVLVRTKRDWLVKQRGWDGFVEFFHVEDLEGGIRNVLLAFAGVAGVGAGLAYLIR
# eLon inh – E. coli protease La inhibition. P0A9M0. purified E. coli Lon protease, fluorescence polarization. inhibition, % at 7.94 µM. 0.42% of 360,000 active. AID 602123; in the data active = inhibition above about 13%, passing the limit was not always enough;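 note: 0% = enzyme with probe and DMSO and 100% = no enzyme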
# GLD-1 RNA inh – GLD-1-TGE RNA interaction inhibition (C. elegans); Q17339; purified GLD-1 + fluorescein TGE RNA, fluorescence polarization; inhibition, % at 5.96 µM; 0.44% of 320,000 active; AID 2280;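 active = percent inhibition above a per-plate cutoff, the plate mean of test compounds plus 3 SD, cut at about 30% in these data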;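 note: 0% = DMSO wells with GLD-1 and probe and 100% = wells lacking GLD-1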
# EBV gp42 inh – blocks Epstein-Barr virus glycoprotein 42 binding; 0.42% of 220,000 active; Fluorescence polarization binding assay, mP read-out; inhibition, % (tested at 21.74 µM); AID 1085; in the data active = inhibition above about 50%
# Target sequence (Q1HVG2 whole entry, looked up): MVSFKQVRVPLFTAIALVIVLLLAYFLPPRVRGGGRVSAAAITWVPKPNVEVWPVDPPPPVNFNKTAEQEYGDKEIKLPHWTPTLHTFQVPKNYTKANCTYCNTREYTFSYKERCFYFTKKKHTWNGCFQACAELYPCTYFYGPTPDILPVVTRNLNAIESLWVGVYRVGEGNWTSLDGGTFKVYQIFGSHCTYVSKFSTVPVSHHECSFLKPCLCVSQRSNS
# MEX-5 binding – C. elegans MEX-5 TCR-2 RNA binding activity; Q9XUB2; MEX-5/FITC-TCR2 RNA binding, fluorescence polarization; stronger effect = lower value; activity score (negative = inhibition of binding), % at 10 µM; 0.38% of 300,000 active; AID 1832;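 active = inhibition past about -25% in most replicates, and total fluorescence under double the plate's negative control median, limit read from the data; inconclusive = replicates evenly split on the limit, or fluorescence at least double controls; inactive = too little inhibition in most replicates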;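 note: 0% = DMSO and -100% = 5 µM competing unlabeled TCR2 RNA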
# Bcl-xL primary – blocks human Bcl-xL binding to Bim BH3 peptide | Q07817 | GST-Bcl-xL / FITC-Bim BH3 peptide fluorescence polarization | inhibition, % at 10.9 µM | 0.7% of 320,000 active;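 active = inhibition above the mean of all tested compounds plus 3 SD, cutoff set per campaign, cut at about 30% in these data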;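 note: 0% = DMSO wells and 100% = unlabeled Bim-BH3 peptide competitor; inhibitors lower millipolarization by displacing the labeled peptide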
# BCLXL inh confirm – Bcl-xL (human) inhibition, MCL1 counter-screen confirmation; shares compounds with MCL1 BIM primary; inhibition, % at 10.9 µM; 54% of 1,700 active; GST-Bcl-xL / FITC-Bim BH3 peptide FP binding;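 active = inhibition above a cutoff equal to the mean inhibition of all tested compounds plus 3 SD, cut at about 30% in these data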;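 note: 0% = DMSO wells and 100% = unlabeled Bim BH3 control peptide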
# MCL1 inh confirm – MCL1-BIM-BH3 interaction inhibition, confirmation; shares compounds with MCL1 BIM primary; GST-MCL1 / FITC-Bim-BH3 fluorescence polarization; inhibition, % at 10.9 µM; 61% of 1,700 active; AID 2168;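 active = inhibition above the average of all tested compounds plus 3 SD, cut at about 40% in these data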;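 note: 0% = DMSO wells and 100% = unlabeled Bim-BH3 control peptide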
# GLD1 RNA confirm – GLD-1 TGE RNA interaction inhibition, confirmation; shares compounds with GLD-1 RNA inh; GLD-1/FL-TGE RNA fluorescence polarization, biochemical; inhibition, % at 5.96 µM; 10% of 550 active; AID 2459;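 active = average inhibition across triplicates above the hit cutoff set in the primary screen, cut at about 32% in these data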;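 note: 0% = GLD-1 with RNA probe and DMSO and 100% = wells lacking GLD-1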
# * marks the source's active call; other numbers are inactive results; ? = inconclusive; . = no result shown. A selection: hits, their analogues and other compounds. The true share with any hit is near 1.4%.
SMILES,MCL1 BIM primary,eLon inh,GLD-1 RNA inh,EBV gp42 inh,MEX-5 binding,Bcl-xL primary,BCLXL inh confirm,MCL1 inh confirm,others
N=c1c(C(=O)NCc2ccco2)cc2c(=O)n3ccccc3nc2n1C1CCCC1,63*,-2,22,.,-5,54*,157*,194*,
CC(=O)Oc1ccc(N2C(=O)C3C(C2=O)C(C(=O)c2ccc(Cl)cc2)N2CCCC32)cc1 (centres undefined),74*,6,58*,43,-7,78*,66*,86*,GLD1 RNA confirm=14
O=C(c1cccc(N2C(=O)c3ccccc3C2=O)c1)N1CCCCCC1,0,-12,0,-3,0,-1,.,.,
O=C(C1CCC(=O)N(C2CCCCCC2)C1)N1CCN(c2ccccc2Cl)CC1 (centres undefined),57*,-1,31*,.,-1,89*,10,-4,GLD1 RNA confirm=3
CN1CCN(Cc2oc(CO)cc(=O)c2O)CC1,11,6,2,6,-1,7,.,.,
COc1cccc(C(=O)N2CCN(C(=O)c3cccc(F)c3)CC2)c1,85*,-4,53*,-36,-1,76*,0,0,GLD1 RNA confirm=5
Cc1ccc(F)c(S(=O)(=O)NC(=O)C2(C)CCN2C(=O)COc2ccc(Cl)cc2)c1 (centres undefined),.,-8,.,.,.,.,.,.,
COc1ccc(C=NNc2nc3ccccc3s2)cc1,.,11,.,.,.,.,.,.,
Cc1ccc(-c2cc(C(=O)O)c3cc(Br)ccc3n2)o1,75*,1,37*,-19,-20,62*,28,44*,GLD1 RNA confirm=3
Cc1cc2ccccc2n1CCNC(=O)COc1ccccc1,63*,2,72*,7,1,41*,26,28,GLD1 RNA confirm=11
CSc1nc(N(C)CCO)c2sc3nc(-c4ccco4)c4c(c3c2n1)CCC4,75*,2,2,87*,-3,17,36*,76*,
CNc1ccccc(-c2ccc3ccccc3n2)c1=O,58*,2,35*,19,-3,48*,79*,95*,GLD1 RNA confirm=-5
Cc1ccc(C2Nc3ccccc3NC3=C2C(=O)CC(C)(C)C3)c(O)c1 (centres undefined),52*,3,51*,.,-4,47*,67*,94*,GLD1 RNA confirm=1
Cc1cccc(N2CSC3=C(C#N)C(c4ccc(C)o4)CC(=O)N3C2)c1 (centres undefined),54*,.,1,25,0,10,5,35,
O=C1NCC(Nc2ccc(Br)cc2)C(=O)N1 (centres undefined),.,-14,.,.,.,.,.,.,
Oc1c(C=Nc2cccc3cccnc23)sc2ccccc12,128*,.,-152,-17,4,80*,37*,99*,
CCOC(=O)/C(=N\Nc1ccccc1)P(=O)(c1ccccc1)c1ccccc1,3,11,10,7,0,9,.,.,
O=C(CN1CCSCC1)N1CCc2[nH]c3ccc(Br)cc3c2C1,.,.,.,-3,-1,.,.,.,
Cc1cc(NC(=O)Cc2cccs2)no1,62*,-9,-12,71*,.,10,19,69*,
COc1ccc(CN2CC[C@H]3C=CCc4cccc(c43)C2)cc1,87*,-3,60*,.,.,72*,19,16,GLD1 RNA confirm=1
N#Cc1c(-c2ccco2)cc(-c2cccnc2)nc1N,75*,5,44*,2,-1,46*,16,12,GLD1 RNA confirm=-4
CCOc1cc(/C=C2/NC(=O)N(CC(=O)OC)C2=O)ccc1OC,-8,-7,-4,-2,1,-3,.,.,
Cn1c(C(=O)NCCN2CCOCC2)cc2c(=O)n(C)c3ccccc3c21,-2,0,8,-26,-4,2,.,.,
O=C(NCc1ccccc1)c1ccccc1OCC(=O)N1CCCCC1,2,9,1,-4,1,7,.,.,
Cc1ccc(/C=C2/NC(=O)N(Cc3ccccc3)C2=O)o1,49*,4,50*,-50,-2,38*,-48,-83,GLD1 RNA confirm=-88
SMILES,MCL1 BIM primary,eLon inh,GLD-1 RNA inh,EBV gp42 inh,MEX-5 binding,Bcl-xL primary,BCLXL inh confirm,MCL1 inh confirm,others
Cc1ccc(SCCC(=O)OCC(=O)NCC2CCCCC2)cc1,-1,-3,1,-2,0,3,.,.,
Cc1ccc(C)c(S(=O)(=O)C(C#N)c2nc3ccccc3nc2N2CCOCC2)c1 (centres undefined),13,-2,12,-22,-3,13,.,.,
CN1C(=O)c2ccc(N3CCCC3)cc2C1=O,63*,7,36*,32,-10,48*,47*,55*,GLD1 RNA confirm=9
O=C1C(=Cc2cccn2-c2ccc(O)cc2)C(=O)c2ccccc21,199*,11,61*,82*,0,169*,152*,190*,
CCOC(=O)N1CC=C2C(C#N)=C(N)C(C#N)(C#N)[C@H](c3ccccc3OCC)[C@H]2C1,11,1,17,-10,-4,15,.,.,
COc1ccc(CN(CC(=O)NCc2ccc(F)cc2)C(=O)c2csnn2)cc1,15,-2,-3,.,-2,5,.,.,
O=C(NCCC1=CCCCC1)C(=O)NCc1ccncc1,68*,-3,47*,-4,1,73*,9,-1,GLD1 RNA confirm=13
O=C1NC(=S)N/C1=C/c1cc2c(cc1[N+](=O)[O-])OCO2,67*,29,42*,.,0,53*,10,14,GLD1 RNA confirm=0
O=C(O)c1ccc2c(c1)[C@@H]1C=CC[C@@H]1[C@H](c1ccccn1)N2,86*,17,34*,.,-100*,56*,50*,85*,GLD1 RNA confirm=10
CC1CCCN(c2nc3ccccc3nc2C(C#N)S(=O)(=O)c2ccccc2)C1 (centres undefined),69*,10,55*,147*,?,77*,-5,-21,GLD1 RNA confirm=1
Cc1nnc(C)c2c(C)n(-c3ccccc3)c(C)c12,.,-8,.,.,-1,.,.,.,
CCC1OC2(C)OC(=N)C1(C#N)C(C#N)(C#N)C2c1ccccc1 (centres undefined),55*,-21,44*,-14,-9,60*,14,12,GLD1 RNA confirm=-1
CC(C(=O)Nc1ccc(C(=O)O)c(O)c1)N1C(=O)/C(=C\c2ccco2)SC1=S (centres undefined),91*,-32,32*,.,-26*,47*,46*,80*,GLD1 RNA confirm=5

# Screening results from PubChem BioAssay.
